Bioassay records as filed in PubChem BioAssay.
Not all results are given here.
aSyn UTR act = Activators via SNCA 5'UTR binding, MLPCN; alpha-synuclein 5'UTR reporter, activators screen; activity score, % (tested at 7.5 µM), hits read low; 7.1% of 300,000 active; AID 1814, 2009; in the data active = activity score below about -60%
* marks the source's active call; other numbers are inactive results.

SMILES	aSyn UTR act
Brc1ccsc1-c1csc(-c2ccncc2)n1	-106*
COc1ccc(NS(=O)(=O)c2ccc(SC)cc2)c(OC)c1	-66*
CCN(CC)c1ccc(NC(=O)c2ccccc2F)cc1	-411*
COC(=O)c1ccc(COC(=O)c2cccnc2Cl)cc1	-68*
O=C(Nc1cc(-c2nc3ccccc3s2)ccc1Cl)c1ccc2c(c1)OCO2	-70*
COc1ccc(CC(=O)Nc2ccc(-c3cn4ccccc4n3)cc2)cc1OC	-86*
CC1(C)CC(=O)c2ccc(OCc3ccc([N+](=O)[O-])cc3)cc2O1	-151*
Cc1cccc(N2CCN(C(=O)CN3C(=O)C4CC=CCC4C3=O)CC2)c1C (configuration not stated)	-113*
Cc1ccc(-c2nc3ncccc3o2)cc1NC(=O)c1ccc([N+](=O)[O-])o1	-511*
Cc1cc(C)c2c(c1)C(=O)/C(=C/c1ccc(C(=O)O)cc1)CC2	-79*
COc1cc(/C=N/NC(=S)Nc2cccc(C(=O)O)c2)ccc1O	70
COc1ccc(CCNC(=O)c2cccn2C)cc1	-89*
Cc1csc(NC(=O)c2nn(C)c(C)c2[N+](=O)[O-])n1	-123*
CSc1ccc(CNC(=O)Cc2ccc(NC(=O)C3=C(C)OCCS3)cc2)cc1	-153*
CC(=O)Oc1ccc2occ(C(=O)c3ccccc3)c2c1	-134*
C[C@H]1COC2=C1C(=O)C(=O)c1c2ccc2c1CCCC2(C)C	102
Cc1cc(NC(=O)COc2ccccc2C)no1	-116*
COc1ccc(-c2nc(-c3ccncc3)no2)cc1OC	-121*
c1ccc(Cc2nnc(-c3ccccc3)o2)cc1	-120*
O=C(Nc1nc(-c2cccs2)cs1)c1ccc(Cl)s1	-146*
COC(=O)Nc1nc2ccc(C(=O)c3ccc(F)cc3)cc2[nH]1	99
CCOc1ccc2nc(NC(=O)Nc3cccs3)sc2c1	-103*
c1csc(CSc2nc3ccccc3s2)c1	-280*
COc1ccc(C(=O)Nc2ccccc2C(=O)Nc2cccnc2)cc1	-80*
O=C(Nc1nc(-c2ccc3c(c2)OCO3)cs1)C1CC1	-184*
SMILES	aSyn UTR act
c1cncc(-c2nc3ccccc3[nH]2)c1	-88*
CCOC(=O)C(=Cc1ccc(OCc2ccc([N+](=O)[O-])cc2)c(OC)c1)C(=O)OCC	-267*
Clc1ccc(OCCSc2ncccn2)c(Br)c1	-114*
CN(C)c1ccc(N=C/C=C2\N(C)c3ccccc3C2(C)C)cc1	-114*
O=C(CNS(=O)(=O)c1cccs1)Nc1ccc2c(c1)OCCO2	-91*
O=C(C1=C[C@@H](c2csc3ccccc23)C[C@@H](OCc2ccc(CO)cc2)O1)N1CCN(Cc2ccc3c(c2)OCO3)CC1	69
CC(=O)N1N=C(c2ccccc2)CC1c1cn(C)c2ccccc12 (configuration not stated)	-117*
Cc1ccc(-c2ccc(C3C(C#N)=C(N)Oc4n[nH]c(C)c43)o2)cc1 (configuration not stated)	-107*
c1ccc2sc(Nc3nc4cc5c(cc4s3)OCO5)nc2c1	-264*
COc1cccc(NC(=O)CSc2nnc(-c3ccc(C)cc3)o2)c1	-114*
COC(=O)c1ccc(-c2ccc(Cl)cc2)nc1C	-126*
COc1ccc2nc(SCc3ccccc3C)nc(C)c2c1	-107*
Cc1nc2nc(N)nn2c(C)c1C/C=C/c1ccccc1	46
COCCCNC(=O)Cn1nnc(-c2ccc(NC(=O)c3ccccc3F)cc2)n1	-95*
CCOc1ccc(CNc2ccc3c(c2)ncn3C(C)(C)C)cc1	-84*
COc1ccc2oc(C(=O)C3CC3)c(N)c2c1	-133*
O=c1oc2cc(OCc3ccc([N+](=O)[O-])cc3)ccc2c2c1CCCC2	-65*
Cc1ccc(-n2nnc(-c3cc4ccccc4n3C)n2)cc1	-88*
C/C(=N\NC(=O)CN1CCCCC1)c1cccc([N+](=O)[O-])c1	-93*
O=C(COc1ccccc1Cl)Nc1ccc2oc(=O)ccc2c1	-72*
COc1ccc(NC(=S)NC(=O)/C=C/c2ccco2)cc1	-91*
CCOC(=O)c1cc(-c2ccc(OC)cc2)n[nH]1	-73*
O=C(Nc1ccc(Cl)c(Cl)c1)c1ccc(Cn2cc(Cl)cn2)cc1	-120*
COC(=O)c1ccc(N=Cc2c(C(F)(F)F)[nH][nH]c2=O)cc1	-135*
CCCN(CCC)S(=O)(=O)c1ccc(C(=O)Nc2nnc(-c3cc(OC)cc(OC)c3)o2)cc1	82
SMILES	aSyn UTR act
CCN1CCN(Cc2ccc(OCc3ccccc3)cc2)CC1	-77*
O=C(Nc1ccccc1Cl)c1ccccc1	-87*
COc1ccc(NC(=O)c2cc(-c3ccccc3Cl)on2)cc1	-125*
Cn1c(-c2ccccc2)cnc1SCC(=O)N1CCCCC1	83
Clc1ccccc1CSc1nc2ccncc2[nH]1	-79*
Cn1nnnc1Sc1ncnc2scc(-c3ccc(F)cc3)c12	-89*
COc1ccc(C(=O)c2c(C(F)(F)F)oc3c2C(=O)c2ccccc2C3=O)cc1OC	111
CCOc1ccc(NC(=O)CCc2c(C)nn(-c3ccc(N4CCCCC4)nn3)c2C)cc1	-81*
O=C(Nc1ccccc1Cl)C(=O)c1cn(CC(=O)N2CCOCC2)c2ccccc12	-125*
CC(=O)c1ccc(NC(=O)c2cc3ccccc3o2)cc1	-128*
